Source: PubChem BioAssay
Active and inactive are the calls of the source.

How the values were obtained:
[1] = binders of probe aFSTL3 on microarray, primary screen, stem cell growth factor project, biochemical, small-molecule microarray, fluorescence 635/667 (AID 1064); conditions: higher = more signal;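 also: measures binding of the biotinylated anti-FSTL3 antibody to printed compounds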
[2] = binders from COS7 lysate, DM2A8 probe, primary screen, torsin A project, cell lysate, small-molecule microarray, fluorescence 635/667 (AID 1065); conditions: higher = more signal, COS7 lysate expressing mutant human TOR1A
[3] = binders of probe aFGF2 on microarray, primary screen, stem cell growth factor project, biochemical, small-molecule microarray, fluorescence 635/667 (AID 1067); conditions: higher = more signal;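 also: measures binding of biotinylated aFGF2 protein to printed compounds on slides; z-score merges feature fluorescence and signal-to-noise across triplicate slides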
[4] = binders of probe aFGF10 on microarray, primary screen, stem cell growth factor project, biochemical, small-molecule microarray, fluorescence 635/667 (AID 1071); conditions: higher = more signal;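 also: score merges 667 nm spot intensity and signal to noise from triplicate slides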
[5] = biological target: Neurogenic locus notch homolog protein 2 (Homo sapiens) (UniProt Q04721); experiment: Notch2 binders on small-molecule microarrays, primary screen, biochemical, small-molecule microarray, 635 nm fluorescence, stem cell growth factors (AID 1073); conditions: Notch2 binding, higher = more signal
Chain of Neurogenic locus notch homolog protein 2 (Homo sapiens) (Q04721 whole entry, looked up, canonical isoform): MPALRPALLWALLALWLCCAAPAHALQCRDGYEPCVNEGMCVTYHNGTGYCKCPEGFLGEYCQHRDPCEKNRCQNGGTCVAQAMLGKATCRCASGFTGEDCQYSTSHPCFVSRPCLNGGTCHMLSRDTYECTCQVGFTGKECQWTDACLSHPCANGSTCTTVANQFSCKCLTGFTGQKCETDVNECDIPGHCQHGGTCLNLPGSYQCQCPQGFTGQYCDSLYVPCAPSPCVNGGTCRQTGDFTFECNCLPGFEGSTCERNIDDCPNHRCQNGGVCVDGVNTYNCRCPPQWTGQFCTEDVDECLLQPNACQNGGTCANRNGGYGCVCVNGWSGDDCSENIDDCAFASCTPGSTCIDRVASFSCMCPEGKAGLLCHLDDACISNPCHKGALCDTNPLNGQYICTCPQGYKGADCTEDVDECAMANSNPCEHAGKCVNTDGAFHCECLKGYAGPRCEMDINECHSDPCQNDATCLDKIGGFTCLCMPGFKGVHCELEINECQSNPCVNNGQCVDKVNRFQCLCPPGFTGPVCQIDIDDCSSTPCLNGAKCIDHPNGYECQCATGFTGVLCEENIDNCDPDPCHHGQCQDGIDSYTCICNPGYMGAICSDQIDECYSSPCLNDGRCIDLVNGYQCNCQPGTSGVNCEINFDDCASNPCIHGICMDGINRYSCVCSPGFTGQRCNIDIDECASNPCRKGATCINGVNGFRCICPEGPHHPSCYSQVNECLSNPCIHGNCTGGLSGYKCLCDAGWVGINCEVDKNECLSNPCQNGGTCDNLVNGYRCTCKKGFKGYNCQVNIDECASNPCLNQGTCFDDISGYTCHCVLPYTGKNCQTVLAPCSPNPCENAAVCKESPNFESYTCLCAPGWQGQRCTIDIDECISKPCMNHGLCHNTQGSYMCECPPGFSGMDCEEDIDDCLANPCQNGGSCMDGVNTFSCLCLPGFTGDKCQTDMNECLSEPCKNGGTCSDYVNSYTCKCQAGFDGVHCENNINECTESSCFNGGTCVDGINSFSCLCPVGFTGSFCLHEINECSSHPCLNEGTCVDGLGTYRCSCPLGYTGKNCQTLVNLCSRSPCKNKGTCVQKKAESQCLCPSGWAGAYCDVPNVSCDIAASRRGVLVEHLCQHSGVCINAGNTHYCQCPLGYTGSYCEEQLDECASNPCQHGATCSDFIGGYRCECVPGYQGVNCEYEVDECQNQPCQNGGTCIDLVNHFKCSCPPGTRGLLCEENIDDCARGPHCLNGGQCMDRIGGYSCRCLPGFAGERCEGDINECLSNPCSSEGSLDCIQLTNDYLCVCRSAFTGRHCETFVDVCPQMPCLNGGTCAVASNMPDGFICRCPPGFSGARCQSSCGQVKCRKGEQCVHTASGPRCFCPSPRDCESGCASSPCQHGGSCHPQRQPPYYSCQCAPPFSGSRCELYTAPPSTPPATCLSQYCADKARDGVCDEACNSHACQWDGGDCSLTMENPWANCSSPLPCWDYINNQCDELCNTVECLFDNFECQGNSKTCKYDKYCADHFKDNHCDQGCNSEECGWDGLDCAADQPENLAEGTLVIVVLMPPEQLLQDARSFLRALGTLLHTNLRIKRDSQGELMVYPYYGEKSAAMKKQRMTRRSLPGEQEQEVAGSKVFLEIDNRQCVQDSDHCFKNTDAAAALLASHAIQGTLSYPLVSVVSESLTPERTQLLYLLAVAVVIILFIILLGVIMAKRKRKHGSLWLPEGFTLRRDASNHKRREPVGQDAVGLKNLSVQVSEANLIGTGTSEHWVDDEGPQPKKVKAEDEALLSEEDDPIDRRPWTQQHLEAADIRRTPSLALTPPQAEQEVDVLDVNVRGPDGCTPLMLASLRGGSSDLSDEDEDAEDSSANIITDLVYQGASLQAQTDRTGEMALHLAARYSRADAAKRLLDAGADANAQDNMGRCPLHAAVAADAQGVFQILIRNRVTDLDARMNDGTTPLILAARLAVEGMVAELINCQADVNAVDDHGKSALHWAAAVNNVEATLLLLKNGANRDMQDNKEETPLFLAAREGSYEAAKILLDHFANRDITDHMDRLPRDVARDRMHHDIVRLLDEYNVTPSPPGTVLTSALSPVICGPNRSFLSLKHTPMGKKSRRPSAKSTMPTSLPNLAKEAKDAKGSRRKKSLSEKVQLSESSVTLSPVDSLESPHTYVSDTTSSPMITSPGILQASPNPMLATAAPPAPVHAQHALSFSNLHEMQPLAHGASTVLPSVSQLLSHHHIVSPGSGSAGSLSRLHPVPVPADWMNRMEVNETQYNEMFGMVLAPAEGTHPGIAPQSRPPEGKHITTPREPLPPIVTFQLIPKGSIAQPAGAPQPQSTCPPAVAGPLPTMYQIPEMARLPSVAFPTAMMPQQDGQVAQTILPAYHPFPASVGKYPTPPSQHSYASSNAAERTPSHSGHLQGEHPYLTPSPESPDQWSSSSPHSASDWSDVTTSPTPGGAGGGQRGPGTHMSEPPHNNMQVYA

[6] = biological target: Pro-neuregulin-1, membrane-bound isoform (Homo sapiens) (UniProt Q02297); experiment: NRG1 binders on small-molecule microarrays, primary screen, psychiatric disease protein project, biochemical, small-molecule microarray, fluorescence 635/667 (AID 1075); conditions: NRG1 binding, 635 nm fluorescence, higher = more signal;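 also: score combines 667 nm spot fluorescence with signal to noise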
Chain of Pro-neuregulin-1, membrane-bound isoform (Homo sapiens) (Q02297 whole entry, looked up, the tested form may be a part, canonical isoform): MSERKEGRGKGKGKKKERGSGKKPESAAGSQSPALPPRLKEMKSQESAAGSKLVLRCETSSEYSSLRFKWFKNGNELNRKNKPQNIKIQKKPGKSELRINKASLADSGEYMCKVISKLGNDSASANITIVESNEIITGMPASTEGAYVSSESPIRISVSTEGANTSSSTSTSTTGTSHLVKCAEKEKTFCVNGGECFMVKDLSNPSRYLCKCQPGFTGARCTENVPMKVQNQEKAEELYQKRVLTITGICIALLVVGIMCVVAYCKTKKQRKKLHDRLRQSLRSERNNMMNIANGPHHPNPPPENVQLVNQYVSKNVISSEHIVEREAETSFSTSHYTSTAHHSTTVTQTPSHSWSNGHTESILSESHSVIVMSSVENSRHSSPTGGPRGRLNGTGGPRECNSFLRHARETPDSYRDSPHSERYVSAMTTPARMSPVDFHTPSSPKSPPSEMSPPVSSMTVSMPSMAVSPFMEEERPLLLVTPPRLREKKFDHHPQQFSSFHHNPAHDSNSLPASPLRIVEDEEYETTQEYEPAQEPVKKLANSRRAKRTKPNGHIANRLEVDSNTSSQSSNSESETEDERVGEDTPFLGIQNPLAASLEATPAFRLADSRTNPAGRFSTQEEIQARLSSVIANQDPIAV

[7] = system: Neuregulin-1 EGF-like domain; experiment: binders of neuregulin-1 EGF-like domain, primary screen, biochemical, small-molecule microarray, 635 nm fluorescence (AID 1081); conditions: small-molecule microarray binding, higher = more signal;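 also: binding of the protein to compounds printed on small-molecule microarray slides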
[8] = FRG1 promoter luciferase signal modulators, primary screen, FRG1 inhibition for FSHD, cell-based, C2C12 myotubes, firefly/Renilla luciferase, luminescence (AID 1084); conditions: higher = more signal, called active from +8 up or from −8 down
[9] = binders of probe aFST on microarray, primary screen, stem cell growth factor project, biochemical, small-molecule microarray, fluorescence 635/667 (AID 1086); conditions: higher = more signal;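 also: score merges 667 nm fluorescence with signal-to-noise of each printed compound spot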
[10] = binders of probe aHhip on microarray, primary screen, stem cell growth factor project, biochemical, small-molecule microarray, fluorescence 635/667 (AID 1087); conditions: higher = more signal;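 also: score merges spot fluorescence at 667nm with spot signal to noise ratio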

Compound	composite z-score [1]	composite z-score [2]	composite z-score [3]	composite z-score [4]	composite z-score [5]	composite z-score [6]	composite z-score [7]	z-score [8]	composite z-score [9]	composite z-score [10]
CC(C)(C)OC(=O)CC[C@]1(C(N)=O)COC(c2ccc(OCCCO)cc2)=N1	0.645	2.69	0.325	0.6	1.39	1.14	1.03	0.266 (inactive)	1.19	0.462
O=C1C[C@@H](O)[C@@H](O)[C@@H]2[C@@H]3C(=O)N(c4cccc(Oc5ccccc5)c4)C(=O)[C@@H]3CC[C@@H]12	-0.557	0.272	-0.0598	0.516	1.26	0.713	1.01	-0.211 (inactive)	0.0399	0.0659
CN1C(=O)C2C=CC(C(O)c3ccc(I)cc3)N(NC(=O)OC(C)(C)C)C2C1=O (stereo not given)	0.108	-0.0004	0.111	0.652	1.68	1.69	1.38	-3.23 (inactive)	1.18	-0.0994
C=CC[C@]1(C(=O)NCc2ccccc2)N=C(c2ccc(OCCCO)cc2)O[C@H]1c1ccccc1	0.674	1.1	-0.0131	-0.439	0.007	1.51	1.26	-0.97 (inactive)	0.991	-0.0645
COCCCNC(=O)[C@]1(Cc2ccccc2)N=C(c2ccc(OCCCO)cc2)O[C@@H]1c1ccccc1	0.206	-0.0225	-0.01	0.791	0.967	1.54	1.04	-1.33 (inactive)	0.584	-0.0645
CCCNC(=O)OC[C@H]1O[C@H](CCON=C[C@@H](OC)[C@H](C)C=CCC(=O)OC)C=C[C@@H]1Oc1ccc(OC)cc1	-0.479	0.698	-0.136	-0.192	-0.0065	-0.23	0.614	1.16 (inactive)	-0.0617	-0.0672
COCC1=C2[C@@H](CCc3ccccc3)OB(O)C[C@@H]2n2c(=O)n(-c3ccccc3)c(=O)n2C1	-0.163	-0.106	-0.0695	0.882	0.112	-0.391	0.751	-3.23 (inactive)	-0.373	-0.236
O=C1[C@H]2[C@H]3[C@H](O)[C@H](O)CC(=NOCc4ccccc4)[C@@H]3CC[C@H]2C(=O)N1C1CCCCC1	-0.116	0.487	-0.098	0.292	0.0141	1.1	0.564	0.32 (inactive)	0.0422	0.0024
CCCC=C(CCC)[C@@H](NC(=O)c1ccc(-c2ccccc2)cc1)c1ccc(C(=O)OC)cc1	0.0763	-0.719	0.0827	0.0375	1.51	0.746	0.824	0.348 (inactive)	0.801	1.81
O=C1[C@H]2[C@H]3[C@H](O)[C@H](O)CC(=NOC[C@@H](O)COCc4ccco4)[C@H]3CC[C@H]2C(=O)N1Cc1ccc2c(c1)OCO2	-0.707	1.73	-0.204	-0.143	-0.282	-0.621	0.561	0.316 (inactive)	-0.3	-0.44
COC(=O)[C@H]1COC(c2ccc(OCCCO)cc2)=N1	0.971	-0.354	-0.0425	-0.576	0.115	-0.0556	0.207	0.97 (inactive)	0.179	-0.0618
CC(=O)OC[C@H]1O[C@H](CCON=C(C)CCN2CCc3nc(-c4ccccc4)c(-c4ccccc4)cc3C2)C=C[C@@H]1OC(C)=O	-0.195	0.472	-0.119	0.173	0.0174	0.266	0.454	1.23 (inactive)	-0.105	0.0749
Cc1cc2c(nc1C)CCCN2CC(C)ON=C1[C@H]2CCn3c(=O)n(-c4ccccc4)c(=O)n3[C@H]2[C@H](O)[C@@H]2O[C@H]12 (stereo not given in full)	-0.335	0.533	0.0477	0.73	0.36	0.0785	1.1	-0.325 (inactive)	0.265	-0.194
[N-]=[N+]=NCc1ccccc1[C@@H]1OC(c2ccc(OCCCO)cc2)=N[C@]1(Cc1ccccc1)C(=O)N1CCOCC1	0.351	1.51	0.122	0.875	1.55	1.68	1.25	-1.42 (inactive)	0.804	0.778
COc1ccc(-c2nc3c(c4c2C[C@H](C)OC4)CN(CCC(C)C)CC3)cc1	-0.256	0.39	-0.123	0.644	1.04	0.114	0.917	-0.145 (inactive)	0.414	-0.189
O=C(NN=C1C[C@@H](O)[C@@H](O)[C@@H]2[C@@H]3C(=O)N(c4cccc(Oc5ccccc5)c4)C(=O)[C@@H]3CC[C@@H]12)OCc1ccccc1	0.103	-0.336	-0.0891	0.0457	0.222	0.259	-0.157	0.31 (inactive)	0.274	0.2
